Data from PubChem BioAssay (NCI).
About 79,000 compounds went through this panel and 15% of them were active in at least one assay; those are over-represented in the sample as a whole. Activity calls are given as the source filed them. No stated cut-off is given here; in the data, active means growth inhibition above about 70%; inactive means the rest.

Key:
[1] = NCI Yeast Anticancer Drug Screen. Data for the rad52 strain (AID 147);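 further: 0% = growth of vehicle-treated control cultures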; conditions: S. cerevisiae rad52 mutant growth inhibition, hits give high values
In short: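 DNA repair-defective yeast; compound exposure; growth scored against vehicle controls.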

[2] = NCI Yeast Anticancer Drug Screen. Data for the wt1 strain (AID 149);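 further: 0% = growth of vehicle-treated wt1 cultures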; conditions: S. cerevisiae wt1 strain (SPY 50644) growth inhibition, hits give high values
In short: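 wt1 yeast, compound-treated; % growth inhibition vs vehicle control.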

[3] = NCI Yeast Anticancer Drug Screen. Data for the rad50EPP+ strain (AID 151);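 further: 0% = growth of vehicle-treated control cultures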; conditions: S. cerevisiae rad50 mutant strain, hits give high values
In short: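 rad50EPP+ yeast treated with test compounds. Readout: growth vs vehicle control.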

[4] = NCI Yeast Anticancer Drug Screen. Data for the rad50 strain (AID 155);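 further: 0% = growth of vehicle-only cultures of the same strain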; conditions: S. cerevisiae rad50 strain growth inhibition, hits give high values
In short: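 Genetically altered yeast (DNA repair pathway); compound treatment; growth inhibition vs vehicle ctrl.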

[5] = NCI Yeast Anticancer Drug Screen. Data for the mec2-1 strain (AID 157); conditions: S. cerevisiae mec2-1 strain, hits give high values
In short: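 Growth inhibition is read against vehicle-treated controls after compound exposure of the mec2-1 yeast strain, which is defective in DNA damage repair or cell cycle control.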

[6] = NCI Yeast Anticancer Drug Screen. Data for the rad14 strain (AID 159);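 further: 0% = growth of vehicle-treated control cultures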; conditions: S. cerevisiae rad14 strain growth inhibition, hits give high values
In short: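 Test compounds were applied to a repair-deficient yeast strain. Its growth was then compared with that of cultures given vehicle alone, and inhibition was expressed relative to those controls.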

[7] = NCI Yeast Anticancer Drug Screen. Data for the sgs1 mgt1 strain (AID 161);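 further: 0% = growth of cultures given vehicle only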; conditions: S. cerevisiae sgs1 mgt1 strain, hits give high values
In short: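 Percent growth inhibition was derived by comparing compound-exposed mutant yeast with vehicle-exposed cultures. The strain carries alterations in DNA damage repair.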

[8] = NCI Yeast Anticancer Drug Screen. Data for the CLN2oe strain (AID 163);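 further: 0% = growth of vehicle-only control cultures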; conditions: S. cerevisiae CLN2oe strain, hits give high values
In short: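 Compound-treated yeast; growth vs vehicle ctrl = % inhibition. Genetically altered strain (cell-cycle control).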

[9] = NCI Yeast Anticancer Drug Screen. Data for the cln2 rad14 strain (AID 165);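 further: 0% = growth equal to vehicle treated cultures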; conditions: S. cerevisiae cln2 rad14 strain, hits give high values
In short: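 Growth inhibition, relative to vehicle-treated controls, is the read-out. The test organism is a yeast strain with defined genetic alterations, cln2 rad14.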

[10] = NCI Yeast Anticancer Drug Screen. Data for the bub3 strain (AID 167); conditions: S. cerevisiae bub3 mutant strain, hits give high values
In short: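 Yeast carrying a defined mutation is treated with each compound, and growth is compared with that of vehicle-exposed cells to give inhibition.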

[11] = NCI Yeast Anticancer Drug Screen. Data for the wt2 strain (AID 169);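 further: 0% = growth of vehicle-treated yeast cultures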; conditions: S. cerevisiae wt2 strain growth inhibition, hits give high values
In short: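 Compound exposure of yeast; growth compared with vehicle controls; inhibition reported.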

[12] = NCI Yeast Anticancer Drug Screen. Data for the mlh1 strain (AID 171);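 further: 0% = growth of vehicle-treated control cultures of the same strain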; conditions: S. cerevisiae mlh1 strain growth inhibition, hits give high values
In short: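 Compounds are applied to a genetically altered yeast strain, and its growth is compared with that of vehicle-treated cultures to give percent inhibition.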

[13] = NCI Yeast Anticancer Drug Screen. Data for the sgs1 strain (AID 173);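 further: 0% = growth of vehicle-only control cultures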; conditions: S. cerevisiae sgs1 mutant, hits give high values
In short: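 Compounds applied to genetically altered yeast; growth compared with vehicle-treated cultures to give % inhibition.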

[14] = NCI Yeast Anticancer Drug Screen. Data for the mlh1 rad18 strain (AID 175); conditions: S. cerevisiae mlh1 rad18 strain growth inhibition, hits give high values
In short: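 Cells of a genetically altered yeast strain, deficient in DNA damage repair, were treated with compound. Their growth was then compared with that of vehicle-treated cultures to give inhibition.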

[15] = NCI Yeast Anticancer Drug Screen. Data for the rad18 strain (AID 177); conditions: S. cerevisiae rad18 mutant growth inhibition, hits give high values
In short: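 Compounds are applied to a repair-deficient yeast strain, and growth is compared with that of vehicle-treated cultures to give percent inhibition.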

[16] = at 5.0 µM (retest, dose inferred, filed as 0.5)
[17] = at 50.0 µM (retest, dose inferred, filed as 5.0)

Measured: growth inhibition

COc1ccc(S(=O)(=O)N/N=C\c2cc([N+](=O)[O-])cc(I)c2O)c(OC)c1OC
active: [1]; at 100.0 µM 94% | [4]; [17] 72% | [4]; at 50.0 µM 92.9% | [4]; at 100.0 µM 95% | [5]; [17] 76% | [5]; at 50.0 µM 73% | [5]; at 100.0 µM 83% | [6]; at 100.0 µM 96% | [7]; [17] 74% | [7]; at 50.0 µM 88.3% | [8]; at 100.0 µM 93% | [10]; at 100.0 µM 86% | [11]; at 100.0 µM 93% | [12]; at 100.0 µM 88% | [13]; at 100.0 µM 97% | [14]; [17] 73% | [14]; at 50.0 µM 85.5% | [15]; at 100.0 µM 93%
inactive: [1]; at 1.2 µM 0% | [1]; at 3.7 µM 9% | [1]; at 11.0 µM 20% | [1]; at 33.0 µM 42% | [2]; at 1.2 µM -7% | [2]; at 3.7 µM -8% | [2]; at 11.0 µM -8% | [2]; at 33.0 µM 9% | [2]; at 100.0 µM 49% | [3]; at 1.2 µM -5% | [3]; at 3.7 µM -6% | [3]; at 11.0 µM -5% | [3]; at 33.0 µM 17% | [3]; at 100.0 µM 63% | [4]; at 1.2 µM -7% | [4]; at 3.7 µM -7% | [4]; [16] 10% | [4]; at 11.0 µM 23% | [4]; at 33.0 µM 64% | [5]; at 1.2 µM -2% | [5]; at 3.7 µM -6% | [5]; [16] 14% | [5]; at 11.0 µM -7% | [5]; at 33.0 µM 15% | [6]; at 1.2 µM -3% | [6]; at 3.7 µM 4% | [6]; at 11.0 µM 13% | [6]; at 33.0 µM 39% | [7]; [16] 13% | [8]; at 1.2 µM -6% | [8]; at 3.7 µM -10% | [8]; at 11.0 µM -8% | [8]; at 33.0 µM 18% | [9]; [16] -8% | [9]; [17] 46% | [9]; at 50.0 µM 11.1% | [10]; at 1.2 µM -13% | [10]; at 3.7 µM -15% | [10]; [16] 1% | [10]; at 11.0 µM -5% | [10]; at 33.0 µM 15% | [10]; [17] 68% | [10]; at 50.0 µM 25.8% | [11]; at 1.2 µM -7% | [11]; at 3.7 µM -7% | [11]; at 11.0 µM -6% | [11]; at 33.0 µM 15% | [12]; at 1.2 µM 0% | [12]; at 3.7 µM -8% | [12]; at 11.0 µM 0% | [12]; at 33.0 µM 29% | [13]; at 1.2 µM -5% | [13]; at 3.7 µM -8% | [13]; at 11.0 µM 9% | [13]; at 33.0 µM 45% | [14]; [16] 15% | [15]; at 1.2 µM -1% | [15]; at 3.7 µM 0% | [15]; at 11.0 µM 13% | [15]; at 33.0 µM 37%

O=C1OC2C(O)COC2(OCc2c[nH]c3ccccc23)C1O (stereo unspecified) (tested in a mixture with another compound)
active: [1]; at 100.0 µM 84% | [2]; at 100.0 µM 88% | [4]; at 100.0 µM 95% | [5]; at 100.0 µM 91% | [6]; at 100.0 µM 95% | [10]; at 100.0 µM 92% | [11]; at 100.0 µM 75% | [12]; at 100.0 µM 87% | [13]; at 100.0 µM 92% | [14]; at 50.0 µM 88.9% | [15]; at 100.0 µM 96%
inactive: [1]; at 1.2 µM -2% | [1]; at 3.7 µM -1% | [1]; at 11.0 µM 1% | [1]; at 33.0 µM 24% | [2]; at 1.2 µM -1% | [2]; at 3.7 µM -1% | [2]; at 11.0 µM 0% | [2]; at 33.0 µM 12% | [3]; at 1.2 µM -5% | [3]; at 3.7 µM 3% | [3]; at 11.0 µM 7% | [3]; at 33.0 µM 14% | [3]; at 100.0 µM 15% | [4]; at 1.2 µM 2% | [4]; at 3.7 µM 5% | [4]; [16] 1% | [4]; at 11.0 µM 19% | [4]; at 33.0 µM 26% | [4]; [17] 15% | [4]; at 50.0 µM 66.4% | [5]; at 1.2 µM 0% | [5]; at 3.7 µM 1% | [5]; [16] -3% | [5]; at 11.0 µM 1% | [5]; at 33.0 µM 12% | [5]; [17] 22% | [5]; at 50.0 µM 49.1% | [6]; at 1.2 µM -2% | [6]; at 3.7 µM 2% | [6]; at 11.0 µM 4% | [6]; at 33.0 µM 30% | [7]; [16] -3% | [7]; [17] 48% | [7]; at 50.0 µM 66.5% | [8]; at 1.2 µM 1% | [8]; at 3.7 µM 1% | [8]; at 11.0 µM 0% | [8]; at 33.0 µM 9% | [8]; at 100.0 µM 54% | [9]; [16] -2% | [9]; [17] 36% | [9]; at 50.0 µM 42.4% | [10]; at 1.2 µM 0% | [10]; at 3.7 µM 3% | [10]; [16] -1% | [10]; at 11.0 µM 3% | [10]; at 33.0 µM 22% | [10]; [17] 46% | [10]; at 50.0 µM 6.5% | [11]; at 1.2 µM -2% | [11]; at 3.7 µM 7% | [11]; at 11.0 µM 0% | [11]; at 33.0 µM 5% | [12]; at 1.2 µM -1% | [12]; at 3.7 µM -2% | [12]; at 11.0 µM -2% | [12]; at 33.0 µM 11% | [13]; at 1.2 µM -1% | [13]; at 3.7 µM 0% | [13]; at 11.0 µM 3% | [13]; at 33.0 µM 43% | [14]; [16] -3% | [14]; [17] 26% | [15]; at 1.2 µM 0% | [15]; at 3.7 µM 2% | [15]; at 11.0 µM 9% | [15]; at 33.0 µM 68%
